The supplement of paper PMC3334620
Whole data set: some 33,000 sequences, median “E-score (-0.5 to 0.5)” near -0.016, cut for the highest 2% near 0.32. Many of the other results were omitted from the sample, so the highest values are more common in it than they were.

The sequences below were run against T1, Stp1 (UniProt B3LFK1) (assay: PBM E-score (8-mer binding enrichment) (E-score (-0.5 to 0.5)); higher = stronger / more preferred TF binding). Conditions: protein concentration: 200 nM; construct: GST-full length.
T1 sequence: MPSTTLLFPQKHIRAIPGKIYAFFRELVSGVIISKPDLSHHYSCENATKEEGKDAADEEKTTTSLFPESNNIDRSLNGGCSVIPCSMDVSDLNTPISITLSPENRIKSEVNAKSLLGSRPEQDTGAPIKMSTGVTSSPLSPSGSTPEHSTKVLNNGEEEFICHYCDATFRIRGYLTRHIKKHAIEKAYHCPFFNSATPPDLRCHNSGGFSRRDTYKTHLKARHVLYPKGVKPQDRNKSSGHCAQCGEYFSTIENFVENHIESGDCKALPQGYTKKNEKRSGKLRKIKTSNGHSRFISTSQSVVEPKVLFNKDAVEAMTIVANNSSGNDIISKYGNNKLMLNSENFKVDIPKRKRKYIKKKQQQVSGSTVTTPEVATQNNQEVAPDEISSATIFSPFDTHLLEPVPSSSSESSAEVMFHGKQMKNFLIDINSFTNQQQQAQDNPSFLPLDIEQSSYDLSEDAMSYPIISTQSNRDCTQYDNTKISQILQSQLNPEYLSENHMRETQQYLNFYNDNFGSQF
Procedure: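 Universal 'all 10-mer' protein binding microarrays (Agilent AMADID 015681) probed with GST-tagged S. cerevisiae TFs (full-length or DBD) made by in vitro transcription/translation (PURExpress), about 100-200 nM. Bound TF was detected with fluorescent anti-GST. Each ungapped 8-mer (which stands for itself and its reverse complement) is scored by the PBM enrichment score (E-score), a modified Wilcoxon-Mann-Whitney statistic from -0.5 to +0.5, computed with the Universal PBM Analysis Suite. Scale: above 0.35 generally sequence-specific binding.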

Row | Sequence | PBM E-score
1 | CCTCCTCG | -0.21
2 | GATCCTAC | -0.1
3 | ATCGGCGC | 0.342
4 | AGCGGCAG | 0.301
5 | GCGGCGCC | 0.484
6 | AACGCCAC | 0.245
7 | ACCAAGGT | 0.0467
8 | ATAATGCG | -0.0164
9 | CGCGTGCC | 0.325
10 | AGAATCTC | -0.0977
11 | GCGTGGGA | -0.0429
12 | AGACCAAT | -0.0691
13 | CGGCGTTC | 0.391
14 | CACCGCAA | 0.0442
15 | AACAGAGC | 0.00906
16 | AGCGGCTG | 0.0689
17 | CACCGTAC | 0.121
18 | CCGCTCTC | -0.0569
19 | AGTCGATC | -0.128
20 | AGACGCCC | 0.0951
21 | CGCACCAA | 0.213
22 | CCTCCAGC | -0.217
23 | TAGCCGCA | 0.348
24 | GGCTGACA | 0.0532
25 | CCTCCCAC | -0.132

Row | Sequence | PBM E-score
26 | CGAAGTGA | 0.00778
27 | GAGGCGAA | 0.206
28 | AAAGTATC | 0.118
29 | CGCGCCAA | 0.132
30 | ATCAGAGC | 0.0942
31 | GGGCGACA | 0.0209
32 | AGCGCGGC | 0.402
33 | CCGAAATA | 0.0974
34 | GCTGCGAC | -0.089
35 | CAAAGGCA | 0.184
36 | CGAGCTAG | -0.0273
37 | CAGGGCAC | 0.355
38 | AAAGGCAA | 0.263
39 | CGAGGCCA | -0.178
40 | AGTGCGGA | 0.224
41 | CCGTGACG | 0.109
42 | TCACCGCA | -0.0824
43 | ATTAGATA | 0.11
44 | GGCACGCA | 0.288
45 | TAGGGCGA | 0.178
46 | AGTCGCGC | 0.0334
47 | AACGAGAA | 0.00842
48 | CGCAAGTC | -0.309
49 | AGGGAGTG | -0.0747
50 | AGGCGCAC | 0.179

Row | Sequence | PBM E-score
51 | AGCGCCGC | 0.481
52 | ACGAGCCA | -0.0521
53 | AAGCTGGG | -0.164
54 | ACTCGATC | -0.0856
55 | CATTAAAA | 0.245
56 | ACGGCAAA | 0.45
57 | CAACCATG | -0.0314
58 | GCGCACGC | -0.0354
59 | CCTGCGGC | 0.331
60 | CCCGTGCG | 0.332
61 | ATCGTTTC | -0.0261
62 | AGTGAATG | 0.0894
63 | CAAGACGG | -0.0357
64 | CAAAGGGG | -0.262
65 | AAGACGCC | 0.321
66 | ATTCCGCA | 0.0903
67 | TATTGAGA | 0.0944
68 | AGCGCGGA | 0.0636
69 | CTGCCCCC | -0.327
70 | CCGTATGA | 0.337
71 | GGGCACAA | 0.202
72 | CAGAAAGG | 0.0864
73 | CAGTAGAG | -0.155
74 | GCCTTGTA | 0.354
75 | ACCGTAAC | 0.0376

Row | Sequence | PBM E-score
76 | ACGCCTCT | 0.0123
77 | CTGGCGCC | 0.314
78 | AACGATTG | 0.0458
79 | CCCTTGTA | -0.178
80 | CGCATCGA | 0.0903
81 | ACCTGATG | -0.102
82 | CATCGCCA | 0.0899
83 | ACGCGCGG | 0.316
84 | CCTGCCGC | 0.226
85 | CGGCGTGC | 0.316
86 | ACCGTGCC | 0.313
87 | CCGCCCTA | -0.041
88 | TCGGCGCA | 0.243
89 | GCAAGCTA | -0.0537
90 | TACACGCA | -0.204
91 | GGCGCGCA | 0.318
92 | CCGCGACG | 0.197
93 | ACACCGCG | 0.0308
94 | GCACGAAA | 0.326
95 | GCTCGAAC | -0.0559
96 | CGGCACGC | 0.437
97 | CATGCGGA | 0.156
98 | CCGCGTCC | 0.296
99 | AATCGCCC | 0.0762
100 | AGGCTATG | -0.196

Row | Sequence | PBM E-score
101 | ACCTGGAT | -0.266
102 | CGCATTAC | -0.0452
103 | CACGGCCG | 0.338
104 | CAGGGGGG | -0.469
105 | AAAGAACA | -0.0165
106 | CGCCAACG | 0.0633
107 | GGCGGAAC | 0.125
108 | AGCGAACT | 0.00922
109 | GGCGCGAA | 0.37
110 | ATCAGGGA | -0.201
111 | ACACGGGT | 0.202
112 | ATAAGGCG | 0.365
113 | AAGGCACG | 0.397
114 | GATACGGA | 0.285
115 | TCGGCTCA | -0.0668
116 | TCGTGCAA | 0.288
117 | CCGTGGCA | 0.357
118 | GAAACGAC | 0.0801
119 | AGTGAACC | 0.00324
120 | AAACGGCA | 0.467
121 | GCCGTTGA | 0.383
122 | CGCCGAAG | 0.13
123 | ACAGGGCT | -0.0531
124 | CCAAACGC | 0.0617
125 | CGAAAGGA | -0.102

Row | Sequence | PBM E-score
126 | ATCGGCCG | 0.15
127 | AAAACAAA | 0.128
128 | CAGACCCC | -0.381
129 | GTTCTCAA | 0.2
130 | ACGGCTTG | 0.335
131 | TCATCCGA | 0.0548
132 | ACCACGGC | 0.327
133 | ACGCGGAG | 0.111
134 | AGCGGCGA | 0.386
135 | CCCGCCGA | -0.0885
136 | AATGCGGT | -0.0107
137 | CATGTGGG | -0.144
138 | GACGTGCC | 0.238
139 | AAGGCGCC | 0.424
140 | AGATGCCT | 0.107
141 | TACCGCAA | 0.117
142 | GCCGAACA | 0.114
143 | AAGACGGT | -0.169
144 | CCCGCGGC | 0.411
145 | ACCGCGCC | 0.3
146 | AGTGCAGG | -0.0709
147 | CCGCACAG | 0.201
148 | GGCACCGA | 0.356
149 | AAGGATGC | -0.187
150 | AGATAGTA | 0.0718

Row | Sequence | PBM E-score
151 | AGACGGGG | -0.154
152 | CGACTGCG | -0.098
153 | CCACCCAC | 0.0467
154 | GGAACTTA | -0.0446
155 | ACGGCTAC | 0.407
156 | AGCTAACC | -0.159
157 | ATGGCGGG | -0.132
158 | AATATAAG | 0.32
159 | AGCGCTGA | -0.0259
160 | AACAGTGT | -0.102
161 | CCCGTTCA | -0.132
162 | CACTCTGC | -0.129
163 | AGCCGTTG | 0.26
164 | CCAACTGA | -0.167
165 | AAAGGTAC | -0.00049
166 | CGCGGCCG | 0.321
167 | CCCGCAAC | 0.097
168 | GCCGCCAC | 0.0605
169 | AAGGCGCT | 0.396
170 | TACTCTAA | 0.034
171 | AACGGCGT | 0.448
172 | AACTGCCT | 0.0172
173 | CACGCCGA | 0.0798
